Reference: PubChem BioAssay
Activity calls are given as the source filed them.

Key:
[1] = tested on: PRMT1 (protein arginine N-methyltransferase 1); test: PRMT1 binders on small-molecule microarrays, primary screen, biochemical, small-molecule microarray, 635 nm fluorescence (AID 1088); conditions: small-molecule microarray binding, higher = more signal;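 further: binding of Prmt1 protein to compounds spotted on small-molecule microarray slides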
[2] = yeast growth modulation, basal conditions, primary screen, YJM789 clinical isolate, OD600, 24 h (AID 1089);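 further: growth of clinical yeast isolate S. cerevisiae YJM 789 seeded 1000 cells per well; test concentration not given here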; conditions: S. cerevisiae YJM789 growth, higher = more signal, called active from +8 up or from −8 down
[3] = fission yeast growth modulation, primary screen, strain 972, OD600, 24 h, no modulator (AID 1090);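 further: basal condition with compound alone and no growth modifier present; test concentration not given here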; conditions: S. pombe 972 growth, higher = more signal, called active from +8 up or from −8 down
[4] = S. cerevisiae growth modulation with rapamycin, primary screen, strain BY4716, OD600, 96 h (AID 1091); conditions: higher = more signal, called active from +8 up or from −8 down; further: test concentration not given here
[5] = molecular target: Torsin-1A-interacting protein 2 (Homo sapiens) (UniProt Q8NFQ8); test: LULL1 binders on small-molecule microarray, primary screen, cell lysate, human LULL1 lysate, 635/667 nm fluorescence (AID 1092); conditions: hLULL1 lysate binding, 635 nm fluorescence, higher = more signal;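 further: probe is lysate of COS7 cells overexpressing human LULL1; score merges per-feature 667 nm fluorescence with signal-to-noise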
[6] = E. coli growth modulation, two-sided OD650, primary screen, E. coli filamentation project, strain DRC41, 24 h (AID 1093); conditions: OD650, 24 h, higher = more signal, called active from +8 up or from −8 down;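 further: MC1000 strain lacking acrAB efflux and sulA so SOS filamentation is blocked; test concentration not given here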
[7] = small-molecule microarray binders of probe aLefty2, primary screen, biochemical, biotinylated probe, 635/667 nm fluorescence (AID 1094); conditions: higher = more signal;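 further: score merges spot fluorescence near 667 nm with spot signal-to-noise ratio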
[8] = tested on: Noggin (protein binding on small-molecule microarray); test: Noggin binders on small-molecule microarray, primary screen, biochemical, 635/667 nm fluorescence (AID 1095); conditions: 635 nm fluorescence, higher = more signal;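 further: score merges 667 nm feature fluorescence with signal to noise over triplicate slides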
[9] = molecular target: Neurogenic locus notch homolog protein 3 (Homo sapiens) (UniProt Q9UM47); test: NOTCH3 binders on small-molecule microarray, primary screen, biochemical, 635/667 nm fluorescence (AID 1096); conditions: NOTCH3 binding, 635 nm fluorescence, higher = more signal
[10] = small-molecule microarray binders of probe aEGFR, primary screen, biochemical, biotinylated probe, 635/667 nm fluorescence (AID 1097); conditions: higher = more signal;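 further: probe is a biotinylated anti-EGFR antibody binding compounds printed on slides; score combines fluorescence near 667 nm and signal to noise of each spot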
[11] = tested on: Plasmodium falciparum Sir2 (PF13_0152, Sir2A); test: pfSir2 binders on small-molecule microarrays, primary screen, biochemical, small-molecule microarray, 635 nm fluorescence (AID 1098); conditions: small-molecule microarray binding, fluorescence 635 nm; higher = more signal;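 further: score merges spot fluorescence intensity with its signal-to-noise ratio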
[12] = small-molecule microarray binders of probe aDKK1, primary screen, biochemical, biotinylated probe, 635/667 nm fluorescence (AID 1099); conditions: higher = more signal;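 further: score merges 667nm spot fluorescence with signal to noise across triplicate slides; reference of the scale not given here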
[13] = small-molecule microarray binders of probe aCHRDL2, primary screen, biochemical, biotinylated probe, 635/667 nm fluorescence (AID 1100); conditions: higher = more signal
[14] = splicing luciferase reporter signal modulators, primary screen, spliceosome inhibition project, cell-based, HEK293, splice +/- reporter (AID 1101); conditions: luminescence, 24 h, higher = more signal, called active from +8 up or from −8 down;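 further: HEK293 cells carrying a splicing-competent luciferase reporter gene; test concentration not given here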
[15] = molecular target: Fibroblast growth factor 10 (Homo sapiens) (UniProt O15520); test: FGF10 binders on small-molecule microarrays, primary screen, biochemical, small-molecule microarray, 635 nm fluorescence (AID 1102); conditions: FGF10 binding, fluorescence 635 nm, higher = more signal
[16] = tested on: glycogen synthase kinase-3 (GSK3A per assay name; protocol says GSK3B); test: GSK3 binders on small-molecule microarrays, primary screen, biochemical, small-molecule microarray, 635 nm fluorescence, GSK3A (AID 1103); conditions: small-molecule microarray binding, fluorescence 635 nm; higher = more signal; further: the record names both GSK3A and GSK3B
[17] = molecular target: Epidermal growth factor receptor (Homo sapiens) (UniProt P00533); test: EGFR binders on small-molecule microarrays, primary screen, biochemical, small-molecule microarray, 635 nm fluorescence (AID 1104); conditions: EGFR binding, higher = more signal;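 further: score merges 667 nm emission intensity with spot signal to noise over triplicate slides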
[18] = molecular target: Follistatin-related protein 3 (Homo sapiens) (UniProt O95633); test: FSTL3 binders on small-molecule microarrays, primary screen, biochemical, small-molecule microarray, 635 nm fluorescence (AID 1105); conditions: FSTL3 binding, higher = more signal;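 further: score merges emission near 667 nm and signal to noise per printed spot across three slides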
[19] = molecular target: Dickkopf-related protein 1 (Homo sapiens) (UniProt O94907); test: DKK1 binders on small-molecule microarrays, primary screen, biochemical, small-molecule microarray, 635 nm fluorescence scan (AID 1106); conditions: DKK1 binding, higher = more signal;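 further: score merges emission near 667 nm with signal to noise over three replicate slides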
[20] = tested on: Inhibin beta A chain (activin A); test: INHBA (activin A) binders on microarrays, primary screen, biochemical, small-molecule microarray, 635 nm fluorescence scan (AID 1107); conditions: small-molecule microarray binding, higher = more signal;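 further: mouse activin A protein probed at 4.33 µg/mL on printed slides; score merges bound-protein fluorescence near 667 nm with spot signal-to-noise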

Sequence of Neurogenic locus notch homolog protein 3 (Homo sapiens) (Q9UM47 whole entry, looked up): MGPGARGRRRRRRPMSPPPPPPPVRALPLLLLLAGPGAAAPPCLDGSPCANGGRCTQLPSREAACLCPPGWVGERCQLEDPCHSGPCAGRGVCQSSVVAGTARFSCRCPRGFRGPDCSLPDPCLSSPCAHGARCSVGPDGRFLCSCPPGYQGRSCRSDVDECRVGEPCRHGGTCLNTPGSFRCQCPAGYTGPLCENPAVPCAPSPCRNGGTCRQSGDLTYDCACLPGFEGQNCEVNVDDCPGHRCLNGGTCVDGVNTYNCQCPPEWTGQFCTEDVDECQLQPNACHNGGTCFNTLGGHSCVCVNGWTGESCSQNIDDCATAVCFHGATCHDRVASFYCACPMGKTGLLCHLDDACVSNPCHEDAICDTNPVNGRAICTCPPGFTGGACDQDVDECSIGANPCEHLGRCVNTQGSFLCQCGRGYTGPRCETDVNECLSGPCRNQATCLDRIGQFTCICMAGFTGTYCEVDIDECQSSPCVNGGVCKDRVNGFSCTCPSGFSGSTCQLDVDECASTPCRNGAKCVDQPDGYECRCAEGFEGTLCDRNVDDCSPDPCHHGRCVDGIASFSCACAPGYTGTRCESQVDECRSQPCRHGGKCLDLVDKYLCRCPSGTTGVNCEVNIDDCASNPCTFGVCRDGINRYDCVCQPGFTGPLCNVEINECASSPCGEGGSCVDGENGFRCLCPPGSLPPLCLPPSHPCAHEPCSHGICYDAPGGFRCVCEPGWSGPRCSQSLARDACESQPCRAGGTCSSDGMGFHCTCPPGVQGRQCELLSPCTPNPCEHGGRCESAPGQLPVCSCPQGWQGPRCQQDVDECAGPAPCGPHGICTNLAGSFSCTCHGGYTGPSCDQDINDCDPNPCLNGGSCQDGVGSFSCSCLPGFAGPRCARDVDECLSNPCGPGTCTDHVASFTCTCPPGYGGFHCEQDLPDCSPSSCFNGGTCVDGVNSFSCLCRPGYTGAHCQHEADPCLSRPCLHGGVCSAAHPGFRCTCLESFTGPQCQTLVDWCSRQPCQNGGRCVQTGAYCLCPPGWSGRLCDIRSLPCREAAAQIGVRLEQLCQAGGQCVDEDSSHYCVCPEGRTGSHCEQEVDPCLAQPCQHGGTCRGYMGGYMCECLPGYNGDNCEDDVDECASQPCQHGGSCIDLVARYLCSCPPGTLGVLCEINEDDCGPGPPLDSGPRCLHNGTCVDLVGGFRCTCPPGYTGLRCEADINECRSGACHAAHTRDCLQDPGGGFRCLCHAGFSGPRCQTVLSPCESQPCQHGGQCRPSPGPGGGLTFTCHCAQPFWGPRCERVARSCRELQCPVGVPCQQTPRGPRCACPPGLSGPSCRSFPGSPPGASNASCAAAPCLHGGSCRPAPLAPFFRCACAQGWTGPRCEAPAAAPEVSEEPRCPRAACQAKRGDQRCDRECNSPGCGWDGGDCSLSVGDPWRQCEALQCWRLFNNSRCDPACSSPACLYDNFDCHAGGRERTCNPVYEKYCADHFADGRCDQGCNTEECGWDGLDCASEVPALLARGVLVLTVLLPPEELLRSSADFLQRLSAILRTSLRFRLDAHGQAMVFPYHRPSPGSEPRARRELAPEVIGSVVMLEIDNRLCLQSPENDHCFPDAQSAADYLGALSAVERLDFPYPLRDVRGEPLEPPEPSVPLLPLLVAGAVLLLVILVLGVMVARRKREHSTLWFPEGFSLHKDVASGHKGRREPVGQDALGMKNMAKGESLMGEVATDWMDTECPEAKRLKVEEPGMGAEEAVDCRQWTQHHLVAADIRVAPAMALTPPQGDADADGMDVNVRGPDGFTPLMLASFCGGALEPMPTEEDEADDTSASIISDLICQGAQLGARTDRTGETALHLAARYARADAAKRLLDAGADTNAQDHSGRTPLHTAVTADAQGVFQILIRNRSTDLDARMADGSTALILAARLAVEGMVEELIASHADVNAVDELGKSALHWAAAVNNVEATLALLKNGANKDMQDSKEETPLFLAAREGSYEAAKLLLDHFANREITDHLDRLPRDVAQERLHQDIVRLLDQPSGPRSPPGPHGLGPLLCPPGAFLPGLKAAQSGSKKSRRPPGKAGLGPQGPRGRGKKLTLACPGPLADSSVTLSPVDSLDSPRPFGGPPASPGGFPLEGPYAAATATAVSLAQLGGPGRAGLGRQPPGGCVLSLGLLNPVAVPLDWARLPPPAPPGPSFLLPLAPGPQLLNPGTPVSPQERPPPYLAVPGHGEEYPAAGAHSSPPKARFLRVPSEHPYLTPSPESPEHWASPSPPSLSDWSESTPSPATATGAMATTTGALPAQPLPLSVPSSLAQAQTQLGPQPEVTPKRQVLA
Sequence of Torsin-1A-interacting protein 2 (Homo sapiens) (Q8NFQ8 whole entry, looked up): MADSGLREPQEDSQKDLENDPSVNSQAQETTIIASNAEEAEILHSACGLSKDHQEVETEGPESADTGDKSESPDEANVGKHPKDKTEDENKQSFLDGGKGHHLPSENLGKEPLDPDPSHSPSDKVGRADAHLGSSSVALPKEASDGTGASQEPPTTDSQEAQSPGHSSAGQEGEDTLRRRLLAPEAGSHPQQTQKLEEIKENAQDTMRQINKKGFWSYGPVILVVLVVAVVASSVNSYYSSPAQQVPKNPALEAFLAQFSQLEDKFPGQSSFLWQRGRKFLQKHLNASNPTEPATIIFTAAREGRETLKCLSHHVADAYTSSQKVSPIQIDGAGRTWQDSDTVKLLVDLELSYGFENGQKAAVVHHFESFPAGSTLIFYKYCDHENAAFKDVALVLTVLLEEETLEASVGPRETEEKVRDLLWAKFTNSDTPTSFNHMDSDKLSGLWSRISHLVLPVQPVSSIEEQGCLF
Sequence of Fibroblast growth factor 10 (Homo sapiens) (O15520 whole entry, looked up): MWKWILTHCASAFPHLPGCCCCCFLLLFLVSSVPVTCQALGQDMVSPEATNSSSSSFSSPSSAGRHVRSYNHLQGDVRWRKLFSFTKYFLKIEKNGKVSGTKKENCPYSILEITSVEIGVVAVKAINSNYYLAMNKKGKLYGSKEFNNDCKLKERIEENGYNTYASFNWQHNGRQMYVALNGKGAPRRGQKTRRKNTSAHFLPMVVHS
Sequence of Follistatin-related protein 3 (Homo sapiens) (O95633 whole entry, looked up): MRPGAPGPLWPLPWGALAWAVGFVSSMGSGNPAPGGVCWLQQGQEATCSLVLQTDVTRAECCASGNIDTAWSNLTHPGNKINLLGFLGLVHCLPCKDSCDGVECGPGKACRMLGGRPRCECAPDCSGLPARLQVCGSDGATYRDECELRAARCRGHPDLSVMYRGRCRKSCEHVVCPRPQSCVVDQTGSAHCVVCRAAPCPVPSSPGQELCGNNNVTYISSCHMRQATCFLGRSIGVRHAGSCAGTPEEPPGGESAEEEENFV
Sequence of Epidermal growth factor receptor (Homo sapiens) (P00533 whole entry, looked up): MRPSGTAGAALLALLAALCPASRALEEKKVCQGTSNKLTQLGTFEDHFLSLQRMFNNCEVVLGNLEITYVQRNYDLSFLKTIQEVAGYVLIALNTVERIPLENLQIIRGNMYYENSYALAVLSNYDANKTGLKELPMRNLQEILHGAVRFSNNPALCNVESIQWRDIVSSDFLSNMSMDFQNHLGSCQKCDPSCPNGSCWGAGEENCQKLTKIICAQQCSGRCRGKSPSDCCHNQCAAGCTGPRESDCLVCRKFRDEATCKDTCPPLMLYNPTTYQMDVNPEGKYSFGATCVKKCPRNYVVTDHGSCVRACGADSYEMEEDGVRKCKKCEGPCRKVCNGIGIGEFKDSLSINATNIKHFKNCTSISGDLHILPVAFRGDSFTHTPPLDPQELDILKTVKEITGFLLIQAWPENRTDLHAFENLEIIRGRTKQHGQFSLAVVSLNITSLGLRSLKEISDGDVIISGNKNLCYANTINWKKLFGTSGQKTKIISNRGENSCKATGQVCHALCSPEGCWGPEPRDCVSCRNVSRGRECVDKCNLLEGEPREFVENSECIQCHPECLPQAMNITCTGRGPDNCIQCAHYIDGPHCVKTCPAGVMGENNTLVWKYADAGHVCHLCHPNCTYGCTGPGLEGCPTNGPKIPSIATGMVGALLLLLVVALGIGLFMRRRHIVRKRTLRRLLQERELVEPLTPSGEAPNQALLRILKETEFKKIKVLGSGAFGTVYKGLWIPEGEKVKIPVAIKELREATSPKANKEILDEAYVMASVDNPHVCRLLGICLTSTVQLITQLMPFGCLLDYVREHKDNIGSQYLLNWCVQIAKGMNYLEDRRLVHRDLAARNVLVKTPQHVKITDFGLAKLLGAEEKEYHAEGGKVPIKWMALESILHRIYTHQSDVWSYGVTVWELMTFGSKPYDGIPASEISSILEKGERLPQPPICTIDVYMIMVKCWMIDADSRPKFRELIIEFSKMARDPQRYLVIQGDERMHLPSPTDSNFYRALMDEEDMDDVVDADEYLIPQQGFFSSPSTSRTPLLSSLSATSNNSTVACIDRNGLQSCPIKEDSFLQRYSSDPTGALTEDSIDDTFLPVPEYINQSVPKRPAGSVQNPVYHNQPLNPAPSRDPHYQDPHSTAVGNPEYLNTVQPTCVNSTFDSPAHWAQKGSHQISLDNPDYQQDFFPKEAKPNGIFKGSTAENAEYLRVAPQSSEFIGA
Sequence of Dickkopf-related protein 1 (Homo sapiens) (O94907 whole entry, looked up): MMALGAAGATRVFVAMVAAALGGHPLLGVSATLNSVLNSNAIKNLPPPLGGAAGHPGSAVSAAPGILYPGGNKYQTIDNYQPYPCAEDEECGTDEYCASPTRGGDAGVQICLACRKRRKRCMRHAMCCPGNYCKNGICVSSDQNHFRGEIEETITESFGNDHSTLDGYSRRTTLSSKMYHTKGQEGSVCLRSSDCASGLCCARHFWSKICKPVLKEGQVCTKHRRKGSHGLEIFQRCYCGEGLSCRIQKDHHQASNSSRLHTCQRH

Structure (SMILES)	composite z-score [1]	z-score [2]	z-score [3]	z-score [4]	composite z-score [5]	z-score [6]	composite z-score [7]	composite z-score [8]	composite z-score [9]	composite z-score [10]	composite z-score [11]	composite z-score [12]	composite z-score [13]	z-score [14]	composite z-score [15]	composite z-score [16]	composite z-score [17]	composite z-score [18]	composite z-score [19]	composite z-score [20]
COc1ccc(O[C@@H]2[C@H](O)CO[C@H]2C=CC#Cc2ccccc2)cc1	0.101	0.937 (inactive)	-0.777 (inactive)	0.958 (inactive)	0.0101	0.338 (inactive)	-0.197	0.347	-0.413	-0.228	1.32	-0.477	-0.716	0.167 (inactive)	0.199	-0.207	-0.352	0.103	0.438	0.539
CCOC(=O)NN=C1C[C@@H](O)[C@@H](O)[C@@H]2[C@@H]3C(=O)N(C[C@@H]4CCCO4)C(=O)[C@@H]3CC[C@@H]12	0.0939	0.822 (inactive)	-0.408 (inactive)	0.256 (inactive)	0.375	0.757 (inactive)	-0.0458	0.642	0.697	-0.0681	0.419	-0.147	-0.133	0.104 (inactive)	0.137	0.197	0.364	0.342	-0.0134	-0.0039
C=CC[C@@H]1C=C[C@H](ON=C2c3cc(OC)ccc3O[C@H](c3cccc(OC)c3)[C@H]2O)[C@@H](CO)O1	-0.524	-0.39 (inactive)	-0.851 (inactive)	-1.42 (inactive)	0.813	0.686 (inactive)	-0.233	-0.0543	0.0033	-0.133	0.0678	-0.403	-0.626	-0.766 (inactive)	0.0385	-0.325	0.379	0.0069	0.26	-0.0002
C[C@@H]1CCC2C(=O)N(Cc3ccccc3)C[C@@H](O)CN2[C@H]1c1ccc(Br)cc1 (stereo not given in full)	1.39	-1.91 (inactive)	-3.75 (inactive)	-0.26 (inactive)	1.5	0.369 (inactive)	-0.23	0.542	0.158	-0.115	0.892	-0.276	-0.441	-1.89 (inactive)	0.91	0.104	-0.0897	0.078	0.228	0.203
C=CC[C@@H]1C=C[C@H](ON=C[C@@H](OC)[C@H](C)C=CCC(=O)OC)[C@@H](CO)O1	0.325	0.78 (inactive)	0.173 (inactive)	0.634 (inactive)	0.485	0.23 (inactive)	-0.124	0.471	-0.39	0.0129	-0.433	-0.0759	-0.615	0.653 (inactive)	0.423	0.306	-0.0453	0.343	0.17	0.496
